GLD-1 RNA inh: GLD-1/TGE RNA complex disruptors, primary screen, biochemical, fluorescence polarization | 0.44% of 320,000 active | Female germline-specific tumor suppressor gld-1 (Caenorhabditis elegans), Q17339 | inhibition, % at 5.96 µM | purified GLD-1 + fluorescein TGE RNA | AID 2280, 2010;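 active means percent inhibition above a per-plate cutoff, the plate mean of test compounds plus 3 SD, cut at about 30% in these data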;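 further: 0% = DMSO wells with GLD-1 and probe and 100% = wells lacking GLD-1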
MEX-5 binding: MEX-5 zinc finger RNA-binding disruptors – biochemical, C. elegans, fluorescence polarization, MLPCN library, primary screen; 0.38% of 300,000 active; AID 1832, 2009; Zinc finger protein mex-5 (Caenorhabditis elegans), Q9XUB2; activity score (negative = inhibition of binding), % at 10 µM; MEX-5/FITC-TCR2 RNA binding; active compounds read low;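 active means inhibition past about -25% in most replicates, and total fluorescence under double the plate's negative control median, limit read from the data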;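 further: 0% = DMSO and -100% = 5 µM competing unlabeled TCR2 RNA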
CR mimetic SO: reduction of superoxide in aged yeast, primary screen, HTS; S. cerevisiae aged cells, superoxide DHE fluorescence; active compounds read low; superoxide response (% of plate mean), % at 10 µM; 0.18% of 330,000 active; AID 2690, 2010;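 active means superoxide response under a set limit, about three screen SD below normal, cut at about 65% in these data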;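 further: yeast aged for seven days with compound at 30 °C before DHE staining; 100% = average MFI of all compound-treated wells on the plate with controls excluded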
BCLXL inh: inhibitors of human Bcl-xL, primary screen, biochemical, fluorescence polarization, HTS; inhibition, % at 10.9 µM; GST-Bcl-xL / FITC-Bim BH3 peptide fluorescence polarization; 0.7% of 320,000 active; Bcl-2-like protein 1 (Homo sapiens), Q07817;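 active means inhibition above the mean of all tested compounds plus 3 SD, cutoff set per campaign, cut at about 30% in these data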;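 further: 0% = DMSO wells and 100% = unlabeled Bim-BH3 peptide competitor; inhibitors lower millipolarization by displacing the labeled peptide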
Target sequence (Q07817 whole entry, looked up): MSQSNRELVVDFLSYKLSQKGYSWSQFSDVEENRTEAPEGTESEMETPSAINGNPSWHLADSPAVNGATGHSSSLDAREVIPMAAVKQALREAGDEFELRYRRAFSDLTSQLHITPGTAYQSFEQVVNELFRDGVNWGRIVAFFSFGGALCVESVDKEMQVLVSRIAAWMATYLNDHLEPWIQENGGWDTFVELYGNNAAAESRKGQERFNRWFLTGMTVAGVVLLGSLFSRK
MCL1 BIM primary: inhibitors of MCL1 binding to BIM-BH3, primary screen, biochemical, fluorescence polarization | AID 2057, 2009 | 0.68% of 320,000 active | Induced myeloid leukemia cell differentiation protein Mcl-1 (Homo sapiens), Q07820 | GST-MCL1 / FITC-Bim-BH3 fluorescence polarization | inhibition, % at 10.9 µM;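 active means inhibition above the mean inhibition of all tested compounds plus 3 SD, set per campaign, cut at about 40% in these data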;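 further: 0% = DMSO wells and 100% = unlabeled Bim-BH3 peptide control; higher means more loss of mP so more displacement of Bim peptide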
Target sequence (Q07820 whole entry, looked up): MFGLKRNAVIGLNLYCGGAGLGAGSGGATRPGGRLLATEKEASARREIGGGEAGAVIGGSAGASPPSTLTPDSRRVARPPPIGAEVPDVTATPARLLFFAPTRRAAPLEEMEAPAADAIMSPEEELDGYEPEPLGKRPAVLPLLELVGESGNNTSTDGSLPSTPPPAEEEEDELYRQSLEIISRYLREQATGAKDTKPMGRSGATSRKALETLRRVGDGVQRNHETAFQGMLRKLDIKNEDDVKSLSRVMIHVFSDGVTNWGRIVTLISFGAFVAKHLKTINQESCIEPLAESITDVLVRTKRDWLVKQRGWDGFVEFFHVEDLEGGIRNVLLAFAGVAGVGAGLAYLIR
LANA-H2B inh: blockers of LANA interaction with H2A/H2B – biochemical, FP readout, HTS, primary screen. Protein LANA1 (Human herpesvirus 8 type P (isolate GK18)), Q9QR71. cell-free LANA-H2A/H2B peptide, fluorescence polarization. inhibition, % (test concentration not listed). 0.6% of 320,000 active; in the data active means inhibition mostly above about 10%, no sharp cut-off; inactive means mostly below about 6.7%
An asterisk follows results filed as active; i = inactive; nt = no result shown; + = active, no number. Most compounds without a hit are left out; they make up all but 1.9% or so of the library.

SMILES	GLD-1 RNA inh	MEX-5 binding	CR mimetic SO	BCLXL inh	MCL1 BIM primary	LANA-H2B inh
COc1cccc(NC(=O)Cn2nnc(C(=O)NCCc3ccccc3)c2N)c1	-12	1	120	5	9	4
Cc1ccc(S(=O)(=O)CCC(=O)OCC(=O)NC2CCS(=O)(=O)C2)cc1 (stereo unspecified)	-9	0	118	-3	-8	25*
OCCCc1nc2n(n1)C(c1ccccc1Cl)C=C(c1cccs1)N2 (stereo unspecified)	30	-15	85	37*	42*	1
Cc1sc2ncnc(-n3cnc4ccccc43)c2c1C	6	-3	92	3	2	83*
Cc1ccc(-n2c([O-])nc(-[n+]3ccccc3)c2C=O)cc1	2	-1	93	9	2	-1
Cc1ccc(C2(C)NC(=O)N(CC(=O)NNC(=O)c3ccccc3)C2=O)cc1 (stereo unspecified)	-3	nt	85	-2	-8	-1
CCC(C)NC(=O)CCC(=O)NNc1nc2ccccc2c2nc(C)nn12 (stereo unspecified)	-3	-3	85	-1	2	2
COc1ccc(N2CCN(C(=O)CS(=O)Cc3nc(-c4ccc(OC)c(OC)c4)oc3C)CC2)cc1 (stereo unspecified)	-4	-4	119	-5	-10	16*
CCOc1ccc(-c2c(C(=O)N/N=C/c3cccc(Br)c3)nnn2-c2nonc2N)cc1	2	-1	103	1	3	20*
C=CCNc1nc(Nc2ccccc2F)nc(OCC)n1	-3	-1	97	-2	-9	16*
CCN1CCN(c2nc3c(C)cccn3c(=O)c2/C=C(\C#N)S(=O)(=O)c2ccc(C)cc2)CC1	18	-7	90	52*	48*	4
O=C(CCNS(=O)(=O)c1ccc(Br)cc1)NCCCSc1ccccc1	4	nt	101	4	7	2
CCOc1cccc(/C=C/c2ccc3cccc(O)c3n2)c1O	9	-1	121	2	8	-4
Cc1ccc(S(=O)(=O)c2cc3ccccc3oc2=O)cc1	4	-2	109	6	-1	1
C[C@H](CO)N1C[C@H](C)[C@@H](CN(C)C)Oc2c(NS(=O)(=O)c3cn(C)cn3)cccc2C1=O	0	nt	92	nt	nt	i
N#Cc1ccc(CN2CCN(C(=O)c3ccc(S(=O)(=O)NCc4ccco4)cc3)CC2)cc1	-3	nt	85	-4	-1	3
O=C1C=C(N(CCO)Cc2ccccc2)c2ccccc2C1=O	nt	-1	nt	nt	nt	nt
CCc1ccc(/C=C2\Oc3c(ccc(O)c3CN3CCN(CCO)CC3)C2=O)cc1	8	-30*	95	51*	49*	6
O=c1[nH]c(Nc2ccccc2Cl)cc2ccccc12	2	-1	139	7	4	0
COc1ccccc1NS(=O)(=O)c1cccc(C(=O)N/N=C2\CC(=O)CC(C)(C)C2)c1	59*	-3	112	9	7	-2
COc1ccc(CCC2(C)NC(=O)N(C(C)C(=O)Nc3ccccc3F)C2=O)cc1 (stereo unspecified)	2	nt	109	4	7	-1
CCCCN(C(=O)C1CC(=O)N(c2ccc3c(c2)OCCO3)C1)c1c(N)n(CCCC)c(=O)[nH]c1=O (stereo unspecified)	11	-2	79	3	3	25*
COC(=O)C1CCN(C(=O)c2cc(S(=O)(=O)N3CCCCC3)ccc2Cl)CC1	0	nt	139	-1	-5	0
Oc1cccc(/C=N/N2CCN(C3c4ccccc4-c4ccccc43)CC2)c1	2	-4	103	4	-2	0
O=C(O)c1cc(-c2ccc(/C=c3\sc4nc5ccc(Br)cc5n4c3=O)o2)ccc1Cl	-52	-29*	95	-27	-8	-11
SMILES	GLD-1 RNA inh	MEX-5 binding	CR mimetic SO	BCLXL inh	MCL1 BIM primary	LANA-H2B inh
CC(NC(=O)c1cc(COc2c(F)cccc2F)on1)c1cnn(-c2ccccc2)c1 (stereo unspecified)	4	-1	87	3	3	47*
O=C1Nc2ccccc2Nc2ncccc21	10	0	96	5	2	15*
CCn1c(C)nc2cc(N)ccc21	-1	-51*	101	3	7	-3
COc1ccccc1C(=O)NNC(=O)c1cccc(Cl)c1	1	-1	100	1	6	-3
CN1CCCc2cc(C=O)ccc21	4	-6	91	31*	30	-2
S=C(NCc1ccccc1)N/N=C/c1cccs1	-7	0	95	1	4	13*
COCCn1c(=S)[nH]c2ccc(N(C)C)cc2c1=O	17	-2	111	32*	31	2
CN(CCOC(=O)c1cccc(F)c1)Cc1ccccc1	1	3	83	0	3	11*
Cc1ccc(C2=NN(CC(=O)NCCN(CC(C)C)CC(C)C)C(=O)CC2)cc1	-6	-2	87	5	4	15*
Cc1ccccc1C(=O)Nc1ccnn1C1CCN(Cc2cnn(C(C)C)c2)CC1	-2	0	96	6	0	17*
C=CCN(CC=C)C(=O)C1CCN(S(=O)(=O)c2ccc(N3CCCC3=O)cc2)CC1	1	-2	88	6	2	15*
O=C/C(=C\Nc1ccccn1)c1nc2ccccc2o1	-8	-37*	109	5	0	-3
CC1(C)CC(CC(=O)O)CC(C)(C)N1	3	2	84	4	-6	0
CCN(CC)C(=O)COc1ccc(-c2nnc(Nc3ccc(OC)c(C(=O)NC)c3)c3ccccc23)cc1	0	-2	94	2	5	-10
Oc1ccc(C[C@H]2CNCCN2CC2(c3ccccc3)CC2)cc1	1	0	99	1	2	-3
O=C(O)CCn1c(SCCOc2ccccc2F)nc2ccccc21	nt	0	111	nt	nt	3
Cc1cc2ncn(/N=C/c3ccc([N+](=O)[O-])s3)c2cc1C	-1	-1	113	-18	-42	-2
COP(=O)(c1ccc(N(C)C)cc1)C(O)c1ccccc1 (stereo unspecified)	3	-2	99	5	5	-1
CN(C)c1ccc(P(=O)(OCc2ccccc2)C(O)c2cccnc2)cc1 (stereo unspecified)	-7	-3	98	1	1	0
